Source: ChEMBL document CHEMBL4513216, “Probing the Open Global Health Chemical Diversity Library for Multistage-Active Starting Points for Next-Generation Antimalarials” (ACS Infect Dis, 2020)
Among all 69,000 compounds or so, about 8,600 (12%) showed an effect of 50% or more. For the sample, strong results were picked, then their nearest neighbours and some compounds at random.

test system: Plasmodium berghei; experiment: Screen against P. berghei liver stage (PbLuc), transformed with Luciferase, at 10uM; type: functional, HepG2; conditions: tested at 10 uM

Row | SMILES | INHIBITION
1 | O=C(CC1CCCC1)N1C[C@H](Oc2cccnc2)[C@H]2OCCC[C@H]21 | -24.5%
2 | CCN(Cc1ccc2c(c1)OCO2)S(=O)(=O)N(C)C | -21.9%
3 | CC(NC(=O)N1CCC1)c1ccc(S(C)(=O)=O)cc1 (stereo not given) | 18.4%
4 | O=C(C1CC1)N1CCCC(c2nc(O)cc(-c3ccncc3)n2)C1 (stereo not given) | 47.2%
5 | CC(C)CC1CC(=O)Nc2c1cnn2Cc1ccco1 (stereo not given) | 50.2%
6 | COC(=O)CN1CCCn2nc(CCC(=O)N3CCCC3)cc2C1 | 32.4%
7 | Cc1cccc(NC(=O)c2cccc(OCc3nnnn3C)c2)n1 | 60%
8 | CNC(=O)[C@@H]1C[C@@H](NC(=O)c2cn(C)nc2C)CN1Cc1sccc1C | 25.8%
9 | CCOc1ccc(CNC(C)c2ccc3[nH]c(=O)[nH]c3c2)cc1 (stereo not given) | 4.71%
10 | O=S(=O)(NCC(O)c1ccc(C(F)(F)F)cc1)C1CC1 (stereo not given) | 72.2%
11 | Cn1ccc2cc(CC3COCCN(C(=O)c4ccccn4)C3)ccc21 (stereo not given) | 20.055%
12 | O=c1c2ccccc2cnn1Cc1cncn1C1CC1 | 0.33%
13 | Cc1cc(CC(C)Nc2ncnc3cccc(F)c23)[nH]n1 (stereo not given) | 19.3%
14 | O=C(Nc1ccncc1)NC1CCN(c2ccccc2Cl)C1=O (stereo not given) | 50.8%
15 | COc1ccccc1[C@@H]1CN(Cc2csc(C(C)=O)c2)C[C@H]1C(=O)O | -82.7%
16 | CSC(C)(C)CNC(=O)NC1CCN(CC(F)F)CC1 | 33.7%
17 | Cc1ccc(C(=O)N2CCC(Oc3cccc(C)c3C)CC2)c(=O)[nH]1 | 45.5%
18 | CC(C)(C)Oc1ccc(CN)c(C(F)(F)F)c1 | 30.8%
19 | CS(=O)(=O)c1ccc(CN2CCCCC2c2cccc(F)c2)cc1 (stereo not given) | 34%
20 | CCc1nc(C2CCCN2CC(=O)Nc2cc(C)no2)no1 (stereo not given) | -14.7%
21 | Cc1ccc(-c2nc(CN3CCCCC3Cn3cncn3)no2)cc1 (stereo not given) | 21.5%
22 | c1ccc(Cc2nnc(CN3CCOC(Cn4cccn4)C3)o2)cc1 (stereo not given) | 19.4%
23 | COc1ccccc1CC(=O)NC(CC(=O)O)c1ccc(F)cc1 (stereo not given) | 32.3%
24 | Cc1noc(C(C)Nc2ccc(N3CCOCC3)cc2C)n1 (stereo not given) | 23.1%
25 | CCN1CC2(CCC1=O)CCN(Cc1cccc(C#N)c1)CC2 | 33.4%
26 | CC(=O)c1ccc(OCC(=O)c2cccn2C)cc1 | -175%
27 | Cc1ccc(NC2CCN(C(=O)c3ccc(Cl)cc3F)CC2)nn1 | 37.9%
28 | CN(CCc1ccccn1)Cc1nccn1Cc1ccccc1 | 81.2%
29 | CCCc1nnc(NC(=O)NC(CCO)c2cccs2)s1 (stereo not given) | -26.8%
30 | COc1ccc(Cl)cc1C(=O)N1C[C@H](C(C)C)[C@@H](N)C1 | -0.55%
